# Assay outcomes (PubChem BioAssay)
# Hits are enriched below; roughly 1.2% of the tested compounds scored in any of these assays.
# S1P2 antag = blocks the human S1P2 receptor; inhibition, % at 5 µM; hit rate 0.21% among 97,000; AID 736; O95136; cell-based S1P2 antagonist assay, inhibition at 5 uM; in the data active = inhibition above about 45%;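 note: CRE beta-lactamase reporter cells expressing human S1P2 stimulated with S1P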
# Target sequence (O95136 whole entry, looked up): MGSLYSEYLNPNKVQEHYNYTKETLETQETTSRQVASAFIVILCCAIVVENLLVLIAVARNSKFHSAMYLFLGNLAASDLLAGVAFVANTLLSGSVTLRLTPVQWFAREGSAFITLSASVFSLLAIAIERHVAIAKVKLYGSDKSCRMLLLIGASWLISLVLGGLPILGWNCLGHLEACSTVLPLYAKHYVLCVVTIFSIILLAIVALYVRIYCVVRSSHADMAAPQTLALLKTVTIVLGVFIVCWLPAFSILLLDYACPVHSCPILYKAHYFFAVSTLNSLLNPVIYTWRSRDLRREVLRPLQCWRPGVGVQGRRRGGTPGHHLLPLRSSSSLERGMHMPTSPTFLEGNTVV
# GALR2 blocker = antagonists of human galanin receptor 2 (GALR2). O43603. GALR2-expressing cells, antagonist mode. inhibition, % at 4 µM. hit rate 0.39% among 140,000. AID 828; in the data active = inhibition above about 27%;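 note: cells stimulated with galanin 1-16 at roughly its EC80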
# GALR2 ag = activates the human galanin receptor 2; GALR2-expressing cells, agonist activation read-out; activation, % (concentration not given with the values); hit rate 0.48% among 140,000; AID 803; in the data active = activation above about 5%, passing the limit was not always enough
# S1P2 agonist = agonists of human S1P2 receptor | hit rate 0.46% among 97,000 | activation, % at 4.5 µM | S1P2-expressing cell line, agonist reporter read-out; in the data active = activation above about 16%
# GALR2 agon conf = GALR2 (human) agonism confirmed; shares compounds with GALR2 ag; GALR2-expressing cells, agonist activation; activation, % at 5.6 µM; hit rate 10% among 460; in the data active = activation above about 8.4%
# BLA activ ctr = counter-screen for GALR2 agonists: beta-lactamase reporter activators. shares compounds with GALR2 ag. CHO NFAT-bla reporter, beta-lactamase FRET activation. activation, % at 5.6 µM. hit rate 10% among 460. AID 865;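 active = activation above the screen-wide mean activation plus 3 SD, cut at about 8% in these data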
# Hits are given with their value; 0 = inactive; - = no result shown.
SMILES,S1P2 antag,GALR2 blocker,GALR2 ag,S1P2 agonist,GALR2 agon conf,BLA activ ctr
Cn1c(-c2ccc(C=O)s2)nc2c3ccccc3c3ccccc3c21,0,0,0,0,-,-
CC1CCN(c2ccc(N3C(=O)C4CCCCC4C3=O)cc2[N+](=O)[O-])CC1 (stereo not given),-,0,0,-,-,-
Cc1cccc2cc3c(NC(=O)c4ccccn4)nn(C)c3nc12,0,0,0,0,0,0
Clc1ccc(CNCCC2=CCCCC2)cc1,0,0,0,0,-,-
Cc1nn(C)c(C)c1/C=N/NC(=O)CCn1cc([N+](=O)[O-])cn1,-,0,92,-,0,0
CCN(CC)C(=O)COc1ccc(C=O)cc1OC,-,0,0,-,-,-
COc1cc(SC#N)ccc1N=Cc1c(C)[nH]n(-c2ccc(C)c(C)c2)c1=O,-,0,12,-,0,0
COc1ccc(N(CC(=O)N/N=C/c2cc3ccc(OC)cc3nc2Cl)S(=O)(=O)c2ccccc2)cc1,-,0,0,-,-,-
Cc1ccc(NC(=O)C(OC(=O)c2ccc(C=O)cc2)c2ccccc2)cc1Cl (stereo not given),-,0,0,-,-,-
COc1cc(C)c(NC(=S)Nc2ccc(Cl)c(Cl)c2)cc1OC,-,0,0,-,-,-
COC(=O)c1cc2c(ccn2-c2ccc(F)cc2)n1CC(C)C,0,0,8.8,0,0,0
COc1ccc(C2C(=O)N(C3CCCCC3)CC(=O)N2CC2COc3ccccc3O2)cc1 (stereo not given),0,0,0,0,-,-
O=C(COc1ncnc2scc(-c3ccc(Cl)cc3)c12)NCc1ccco1,0,0,0,0,-,-
COc1ccc(OC)c(Nc2nc(N)nc(CSc3nnc(N)s3)n2)c1,0,0,17,0,0,0
CCOc1ccc(C(=O)/C=C/c2cn(CN3CCN(C)CC3)c3ccccc23)cc1,0,0,12,0,0,0
C=CCn1c(=N)c(C#N)cc2c(=O)n3ccccc3nc21,0,0,0,0,-,-
Cc1nnc(SCC(=O)Nc2ccc(Cl)cn2)s1,-,0,0,-,-,-
Cc1ccc(-n2[nH]c(C)c(/C=C3/C=Nc4ccccc43)c2=O)cc1C,0,0,0,0,-,-
Cc1nc2c(-c3ccc(F)cc3)c(C)nn2c(C)c1CCC(=O)NCCN1CCOCC1,0,0,0,0,-,-
O=C1c2ccccc2CN1CCSC(=S)N1CCOCC1,-,0,0,-,-,-
C#CC(CC)(CC)NC(=S)Nc1cccc(C(C)=O)c1,0,0,0,0,-,-
O=C(C1=C(O)C(=O)N(Cc2ccco2)C1c1cccs1)c1cccs1 (stereo not given),-,0,0,-,-,-
CCOC(=O)c1c(C)n(C)c2cc(-c3cccc(C(F)(F)F)c3)c(O)cc12,-,0,0,-,-,-
CCOC(=O)C1=C(C)N=C2SC(C(=O)OC)=CC(=O)N2C1c1ccc(F)cc1 (stereo not given),0,0,0,0,0,0
Cc1cc(=O)oc2c3c4c(cc12)OCCN4CCC3,0,0,15,0,0,0
SMILES,S1P2 antag,GALR2 blocker,GALR2 ag,S1P2 agonist,GALR2 agon conf,BLA activ ctr
CSc1cccc(NC(=O)C2CCN(C(=O)c3ccccc3C)CC2)c1,-,0,0,-,-,-
Cn1nnnc1SCC(=O)NC(=O)Cc1ccccc1,0,0,0,0,-,-
Cc1ccc(Nc2cnn(C34CC5CC(CC(CC(=O)O)(C5)C3)C4)c(=O)c2Cl)cc1,0,0,0,0,0,0
COC(=O)/C(=C/Nc1ccc(O)cc1)[N+](=O)[O-],0,0,0,0,0,0
CC(C)c1nc2sc3c(NCc4ccccc4)ncnc3c2c2c1COC(C)(C)C2,0,0,0,0,-,-
O=C(NC1CCCCC1)C(c1ccc(Cl)cc1)N1CCC2(CC1)OCCO2 (stereo not given),0,0,11,0,0,0
Cc1cccc(C2=NN(c3ccc(Br)cc3)[C@@H](C(=O)N3CCOC3=O)[C@@H]2c2ccc(F)cc2)c1,-,0,9.8,-,0,0
CCCCn1c(SCC(=O)c2cc(OC)ccc2OC)nc2cc(S(N)(=O)=O)ccc21,-,0,68,-,0,0
CCN(CC)S(=O)(=O)c1ccc2c(c1)nc(CCC(=O)Nc1ccc3c(c1)OCO3)n2CC,-,0,0,-,-,-
CC(C)OCCCNC(=O)CCSc1ccc(Cl)cc1,0,0,0,0,-,-
COCCOC(=O)c1c(C)n(C)c2ccc(OC(=O)c3ccco3)cc12,0,0,86,0,0,0
COc1cc2c(C)nc3onc(-c4ccccc4)c3c2cc1OC,0,0,0,0,-,-
CCCCCCc1cc2cc(S(=O)(=O)c3ccc(F)cc3)c(=O)oc2cc1O,-,0,14,-,16,41
O=C(CN1CC(c2ccccc2)CC1=O)N/N=C/c1cc(Br)ccc1O (stereo not given),-,0,0,-,-,-
N#Cc1c(-c2ccccc2)cc(-c2ccco2)c(C#N)c1N,0,0,0,0,0,11
CC(NC(=O)/C=C/c1cnc2ccccc2n1)C12CC3CC(CC(C3)C1)C2 (stereo not given),-,0,0,-,-,-
CC(=O)c1nn(-c2ccc(Br)cc2)cc1C(=O)c1ccco1,0,0,0,0,-,-
